Test results from PubChem BioAssay (NCI).
This is part of a sample that, as a whole, favours compounds with a hit. Of some 79,000 tested, about 15% had one in any assay. Cut-off read from the data, not from the text of the source: active = growth inhibition above about 70%; inactive = the rest.

How the values were obtained:
[1] = NCI Yeast Anticancer Drug Screen. Data for the rad50 strain (AID 155);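 note: 0% = growth of vehicle-only cultures of the same strain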; conditions: S. cerevisiae rad50 strain growth inhibition; at 50.0 µM; hits give high values
In short: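 Inhibition values express reduced yeast growth in compound-treated cultures relative to vehicle-treated controls.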

[2] = NCI Yeast Anticancer Drug Screen. Data for the mec2-1 strain (AID 157); conditions: S. cerevisiae mec2-1 strain, at 50.0 µM, hits give high values
In short: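 Compounds were applied to mec2-1 yeast cells. Their growth was then compared with that of vehicle-treated cultures to give growth inhibition.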

[3] = NCI Yeast Anticancer Drug Screen. Data for the sgs1 mgt1 strain (AID 161);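 note: 0% = growth of cultures given vehicle only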; conditions: S. cerevisiae sgs1 mgt1 strain, at 50.0 µM, hits give high values
In short: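 Compounds are added to genetically altered yeast, and growth is compared with cultures given vehicle alone to give percent inhibition.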

[4] = NCI Yeast Anticancer Drug Screen. Data for the cln2 rad14 strain (AID 165);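 note: 0% = growth equal to vehicle treated cultures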; conditions: S. cerevisiae cln2 rad14 strain, at 50.0 µM, hits give high values
In short: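 Strain: cln2 rad14 yeast, altered in cell cycle control and DNA damage repair. Read-out: growth inhibition vs vehicle.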

[5] = NCI Yeast Anticancer Drug Screen. Data for the bub3 strain (AID 167); conditions: S. cerevisiae bub3 mutant strain, at 50.0 µM, hits give high values
In short: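 Steps: expose the mutant yeast strain to compound; grow alongside vehicle-treated cultures; measure growth; express inhibition against the vehicle cultures.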

[6] = NCI Yeast Anticancer Drug Screen. Data for the mlh1 rad18 strain (AID 175); conditions: S. cerevisiae mlh1 rad18 strain growth inhibition; at 50.0 µM; hits give high values
In short: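 A repair-deficient yeast strain is exposed to test compound, and growth is scored relative to vehicle-treated controls.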

Measured: growth inhibition

Cc1ccc2c(c1)C(=O)/C(=N/Nc1ccc(Cl)cc1)CCO2
inactive: [1] 7.65% | [2] -16.1% | [3] 6.2% | [4] -2% | [5] 6.8% | [6] 4.65%

Cc1c(Cl)cccc1NC(=O)Nc1ccccc1F
inactive: [1] 14.2% | [2] 7.65% | [3] 15.2% | [4] 19.2% | [5] 28.4% | [6] 17.4%

C1CC(CCN2CCOCC2)CCN1
inactive: [1] -16.4% | [2] -46.6% | [3] -17.3% | [4] 9.8% | [5] -2.7% | [6] -8.45%

O=c1[nH]cc(COCC(O)CO)c(=O)[nH]1 (configuration not stated)
inactive: [1] -27% | [2] -10.7% | [3] -43.9% | [4] 3.95% | [5] -29.9% | [6] -23.7%

COc1ccc2c(ccc3[nH]c4c(C)cnc(NCCCN)c4c32)c1
inactive: [1] -39.6% | [2] -31.8% | [3] -29.3% | [4] -15.1% | [5] -17.4% | [6] -39.8%

ClCC(OCc1ccccc1)OCc1ccccc1
inactive: [1] -21.6% | [2] 4.8% | [3] -4.45% | [4] -36% | [5] 12.4% | [6] 17.1%

COc1ccc(C2C(Cl)C(=O)N2NC(=O)c2ccccc2O)cc1 (configuration not stated)
inactive: [1] -27.2% | [2] -17.4% | [3] -38.1% | [4] -1.45% | [5] -4.6% | [6] -34.8%

CC(C)OC(=O)C(=O)OC(C)C
inactive: [1] 14.3% | [2] 20.1% | [3] -24.3% | [4] 0.1% | [5] 0.85% | [6] 1.85%

COc1c2c(cc3c1[C@@H]1Oc4c(ccc(O)c4CC=C(C)C)[C@@H]1CO3)OC(C)(C)C=C2
inactive: [1] 45.5% | [2] 52.7% | [3] 36.9% | [4] 55.2% | [5] 44.5% | [6] 41.4%

CCC(C(O)c1ccccc1)[N+](=O)[O-] (configuration not stated)
inactive: [1] 54.8% | [2] 31.3% | [3] 9.5% | [4] -8.75% | [5] -11.1% | [6] 10.3%

Cn1c(=S)[nH]c2sc3c(c2c1=O)CCCCC3
inactive: [1] 12.2% | [2] -0.6% | [3] 8.25% | [4] 6.65% | [5] -4.05% | [6] 8.4%

c1ccc2c(N=C(Nc3cccc4ccccc34)c3cccc4ccccc34)cccc2c1
inactive: [1] 20.4% | [2] 19.6% | [3] 35.8% | [4] 28.9% | [5] 17.3% | [6] 13.6%

COc1cc(C2c3cc4c(cc3OC(O)C2C)OCO4)cc(OC)c1OC (configuration not stated)
inactive: [1] -11.9% | [2] 4.85% | [3] 11.7% | [4] -46.6% | [5] 16.1% | [6] -4.15%

Cc1nc(-n2nc(-c3ccccc3)cc2-c2ccccc2)sc1C(=O)/C=C/c1ccccc1
inactive: [1] 6.95% | [2] 18.9% | [3] 14.7% | [4] 9.1% | [5] 29.6% | [6] 12.9%

O=C(O)C(=O)Cc1ccc(Br)cc1[N+](=O)[O-]
inactive: [1] 5.45% | [2] -6.6% | [3] 1.8% | [4] -3% | [5] 1.45% | [6] 12.2%

O=c1c2cc([N+](=O)[O-])ccc2[nH]n1Cc1ccccn1
inactive: [1] 12.5% | [2] 10.2% | [3] -19.6% | [4] 9.45% | [5] -13.9% | [6] 3.8%

O=C(NCCCCCCNC(=O)Nc1cccc2ccccc12)Nc1cccc2ccccc12
inactive: [1] -13.9% | [2] -14.4% | [3] 7.05% | [4] -7.75% | [5] -2.3% | [6] -13.6%

c1ccc(-c2csc3[n+]2CCN3)cc1
inactive: [1] 18.6% | [2] 13.9% | [3] 12.8% | [4] 5.3% | [5] 2.8% | [6] 14.2%

CCC(Sc1cc(Cl)c(C)cc1S(=O)(=O)Nc1nc(N)nc(N(C)C)n1)C(=O)O (configuration not stated)
inactive: [1] -16.1% | [2] -10.1% | [3] 6.3% | [4] 25.2% | [5] -12.3% | [6] 2%

COc1ccc(C#CC(O)C(F)(F)F)cc1 (configuration not stated)
inactive: [1] -7.9% | [2] -20.4% | [3] -8.35% | [4] -18.4% | [5] -46% | [6] -11.5%

O=c1ccsc(=S)[nH]1
inactive: [1] -1% | [2] -2.1% | [3] -8.35% | [4] 0.25% | [5] 9.05% | [6] -3.9%

CC(=O)C[n+]1ccccc1Oc1ccccc1
inactive: [1] 5.9% | [2] 4.15% | [3] 4.25% | [4] 11.2% | [5] 12.8% | [6] 3.75%

COC(=O)CCc1ccc(CCC(=O)OC)cc1
inactive: [1] -14.8% | [2] -37.1% | [3] -1.5% | [4] 4.2% | [5] -11.2% | [6] 9.7%

O=C1C=CC(=CC=C2C=CN(CCCCCCO)C=C2)C=C1
inactive: [1] 18.4% | [2] 6.05% | [3] 26.2% | [4] 13.8% | [5] 8.65% | [6] 16.1%

COC(=O)C1(CC(=O)c2ccc(Cl)cc2)NC(=S)NC(=O)C1C#N (configuration not stated)
inactive: [1] 13.6% | [2] 12.6% | [3] 8% | [4] 7.95% | [5] -10.9% | [6] 22.5%

CC(=O)Nc1ccc2ccccc2c1SC1CC(=O)N(c2ccccc2)C1=O (configuration not stated)
inactive: [1] -24.1% | [2] -3% | [3] -26.2% | [4] -23.4% | [5] -15.8% | [6] -20.6%

CCOC(=O)C(NCc1cccc(C(F)(F)F)c1)(NC(=O)c1ccccc1)C(F)(F)F (configuration not stated)
inactive: [1] 12.2% | [2] -0.95% | [3] -1.95% | [4] 17.9% | [5] 8.4% | [6] 25%

CCN(CC)CCCNc1[nH]ncc2c(C)c3nc4ccccc4c3cc12
inactive: [1] 14.1% | [2] -10.2% | [3] 14.7% | [4] 10.1% | [5] 9.4% | [6] -4.05%

COc1ccc(CSC(=S)Nc2ccc(C)c(Cl)c2)cc1
inactive: [1] 26% | [2] 18.2% | [3] 18.6% | [4] 10.1% | [5] -3.35% | [6] 17.2%

NC(CCC(N)C(=O)O)C(=O)O (configuration not stated)
inactive: [1] -25.4% | [2] -20.6% | [3] -25.2% | [4] -13.5% | [5] -13.1% | [6] -18.1%

CN(Cc1ccccc1)C(=O)c1cccc(C(=O)N(C)Cc2ccccc2)c1
inactive: [1] 9.85% | [2] 22.5% | [3] 19.1% | [4] 13.8% | [5] 21.7% | [6] 17.6%

N#C/C(N)=C(\C#N)N=CN
inactive: [1] -5.5% | [2] 5.5% | [3] -7.1% | [4] 34% | [5] -22.3% | [6] -27.9%

CCCCCCCCCCCCCCCCCCCCC1CC(=O)OC1=O (configuration not stated)
inactive: [1] 41.6% | [2] 11.8% | [3] 36.4% | [4] 9.45% | [5] 2.7% | [6] 29.2%

COc1cc(Nc2cnc3cc(N)ccc3n2)cc(OC)c1OC
inactive: [1] -16.8% | [2] -33.8% | [3] -31.2% | [4] -16.2% | [5] -9.65% | [6] -45.5%

CC(C)C(C)(O)c1ccccc1 (configuration not stated)
inactive: [1] -3.15% | [2] -28.8% | [3] 5.35% | [4] -10.9% | [5] 0.35% | [6] 0.9%

CC(C)CSCC1OC(n2cnc3c(N)nccc32)C(O)C1O (configuration not stated)
inactive: [1] -6.15% | [2] -13.8% | [3] -7.85% | [4] 10% | [5] -12.7% | [6] -20.4%

C=CCn1c(C23CC4CC(CC(C4)C2)C3)n[nH]c1=S
inactive: [1] 27.6% | [2] 37.7% | [3] -8.45% | [4] 19.2% | [5] 3.55% | [6] -26.3%

CCC(=O)OC1C(OC2C(C)C(OC3CC(C)(OC)C(O)C(C)O3)C(C)C(=O)OC(CC)C(C)(O)C(O)C(C)C(=O)C(C)CC2(C)O)OC(C)CC1N(C)C (configuration not stated)
inactive: [1] -18.1% | [2] -28.1% | [3] -31.2% | [4] 5.7% | [5] -3% | [6] -76.8%

CC(C)N(C(=O)C12C3C4C1(I)C1C2C3(I)C41C(=O)N(C(C)C)C(C)C)C(C)C (configuration not stated)
inactive: [1] -9.55% | [2] 23.1% | [3] 25.9% | [4] 18.6% | [5] -0.25% | [6] -12.2%

C1=Nc2ccccc2Cn2nncc21
inactive: [1] 19.7% | [2] 21% | [3] 43.1% | [4] 18.4% | [5] 17.1% | [6] 41.5%

O=S(O)CCCSSc1ccccc1
inactive: [1] 38.5% | [2] 22.4% | [3] 40.1% | [4] 56.1% | [5] 40.7% | [6] 67.2%

CCOC(=O)CCc1ccco1
inactive: [1] 3.15% | [2] -5.7% | [3] -4.45% | [4] 4.15% | [5] 9.1% | [6] 15.2%
